{
  "source": "PubChem BioAssay (Tox21)",
  "note": "Records with an inconclusive call do not appear. Activity calls are given as the source filed them. Calls come from the whole dose curve; as a rule, active = well fitted cell-killing curve with a large enough effect in the repeat runs; inconclusive = weak or mixed curves; inactive = flat fitted curve, though single readings scatter. % is set by controls: 0 for no effect and ±100 for the full control effect.",
  "data": [
    {"experiment": "qHTS RealTime-Glo MT Cell Viability Assay in HepG2 cells - 24 hour (AID 1224867); note: nearly all actives have a fitted effect of over 50% in size", "settings": "RealTime-Glo luminescence; series mostly up to 76.8 µM; activity change, negative = cytotoxicity: at the top concentration", "description": "U.S. Tox21 Program National Center for Advancing Translational Sciences [NCATS] NIH Chemical Genomics Center [NCGC] U.S. Environmental Protection Agency [EPA] National Institutes of Environmental Health Sciences [NIEHS] National Toxicology Program [NTP] U.S. Food and Drug Administration [FDA] Tox21 Assay Overview: Measure of cell viability is critical in the cell-base assay. Analysis of cell viability is necessary for the characterization of cell responses to cytotoxic drugs and environmental stress. A RealTime-Glo MT Cell Viability Assay to monitor cell viability in real time of continues cell culture during 40 hours of compound treatment was used to screen Tox21 10K library compounds in HepG2 cells. The RealTime-Glo MT Cell Viability Assay is a nonlytic, homogeneous, bioluminescent method to measure cell viability in real time using a simple, plate-based method. The assay involves adding NanoLuc luciferase and a cell-permeant prosubstrate to cells in culture. Viable cells reduce the proprietary prosubstrate to generate a substrate for NanoLuc luciferase. This substrate diffuses from cells into the surrounding culture medium, where it is rapidly used by the NanoLuc Enzyme to produce a luminescent signal. The signal correlates with the number of viable cells, making the assay well suited for cytotoxicity studies.\nTox21 Assay Protocol Summary: The mixture of HepG2 cell suspension and reagents were dispensed at 600cells/6 ul/well in 1536-well tissue culture treated black solid bottom plates using a Multidrop dispenser. After the assay plates were incubated at a 37 C/5% CO2 incubator for 5 hours, 23 nL of compounds dissolved in DMSO, positive and negative controls was transferred to the assay plate by a pintool work station. The plates were incubated at 37 C for 40 hours. The luminescence intensity were measured at 0h, 8h, 16h, 24h, 32h and 40h time points using ViewLux plate reader during compound treatment.", "values": [
      {"smiles": "C=CCCCCCCCCC(=O)OCC", "activity change, negative = cytotoxicity": "0.0455% (inactive)"},
      {"smiles": "Nc1ccn([C@@H]2O[C@H](CO)[C@@H](O)[C@@H]2O)c(=O)n1", "activity change, negative = cytotoxicity": "2.76% (inactive)"},
      {"smiles": "O=C(O)CC(C(=O)O)S(=O)(=O)O", "note": "(stereo not given)", "activity change, negative = cytotoxicity": "1.61% (inactive)"},
      {"smiles": "CCOC(=O)OC(C)OC1=C(C(=O)Nc2ccccn2)N(C)S(=O)(=O)c2ccccc21", "note": "(stereo not given)", "activity change, negative = cytotoxicity": "0.0577% [at 35.3 µM] (inactive)"},
      {"smiles": "CCOc1ccc2nc(S(N)(=O)=O)sc2c1", "activity change, negative = cytotoxicity": "-1.77% [at 35.3 µM] (inactive)"},
      {"smiles": "c1ccc2sc(SN3CCOCC3)nc2c1", "activity change, negative = cytotoxicity": "0.0505% [at 35.3 µM] (inactive)"},
      {"smiles": "C=CC(C)(CCC=C(C)C)OC(=O)CC", "note": "(stereo not given)", "activity change, negative = cytotoxicity": "0.935% (inactive)"},
      {"smiles": "CCOc1c(N2CCOCC2)cnn(C)c1=O", "activity change, negative = cytotoxicity": "0.247% [at 35.3 µM] (inactive)"},
      {"smiles": "Cc1ccc(C(=O)Nc2ccc(S(=O)(=O)O)c3cc(S(=O)(=O)O)cc(S(=O)(=O)O)c23)cc1NC(=O)c1cccc(NC(=O)Nc2cccc(C(=O)Nc3cc(C(=O)Nc4ccc(S(=O)(=O)O)c5cc(S(=O)(=O)O)cc(S(=O)(=O)O)c45)ccc3C)c2)c1", "activity change, negative = cytotoxicity": "0.203% [at 35.3 µM] (inactive)"},
      {"smiles": "O=S(=O)(O)c1cccc(S(=O)(=O)O)c1", "activity change, negative = cytotoxicity": "0.052% (inactive)"},
      {"smiles": "c1coc(CNc2ncnc3nc[nH]c23)c1", "activity change, negative = cytotoxicity": "-0.406% (inactive)"},
      {"smiles": "COCCOC[C@H](CC1(C(=O)NC2CCC(C(=O)O)CC2)CCCC1)C(=O)Oc1ccc2c(c1)CCC2", "note": "(stereo not given in full)", "activity change, negative = cytotoxicity": "2.4% (inactive)"},
      {"smiles": "C=C(C)C(=O)OCC1CCCO1", "note": "(stereo not given)", "activity change, negative = cytotoxicity": "0.245% (inactive)"},
      {"smiles": "CN(C)C(=O)Oc1ccc[n+](C)c1", "activity change, negative = cytotoxicity": "5.09% [at 35.3 µM] (inactive)"},
      {"smiles": "COc1ccnc(CS(=O)c2nc3cc(OC(F)F)ccc3[nH]2)c1OC", "note": "(stereo not given)", "activity change, negative = cytotoxicity": "-1.17% (inactive)"},
      {"smiles": "CC(C)COC(=O)c1ccc(N)cc1", "activity change, negative = cytotoxicity": "1.29% [at 35.3 µM] (inactive)"},
      {"smiles": "C=C(C)C(=O)OCC(O)CO", "note": "(stereo not given)", "activity change, negative = cytotoxicity": "-0.284% [at 35.3 µM] (inactive)"},
      {"smiles": "C=C(C)C(=O)OCCOCCOCCOCCOC(=O)C(=C)C", "activity change, negative = cytotoxicity": "0.111% (inactive)"},
      {"smiles": "CN(C)[C@@H]1C(=O)C(C(=O)NCN2CCCC2)=C(O)[C@@]2(O)C(=O)C3=C(O)c4c(O)cccc4[C@@](C)(O)C3C[C@@H]12", "note": "(stereo not given in full)", "activity change, negative = cytotoxicity": "-0.456% [at 35.3 µM] (inactive)"},
      {"smiles": "CC[N+](CC)(CC(=O)Nc1c(C)cccc1C)Cc1ccccc1", "note": "(tested in a mixture with another compound)", "activity change, negative = cytotoxicity": "1.66% [at 35.3 µM] (inactive)"},
      {"smiles": "CC(=O)NC(=O)c1ccccc1O", "activity change, negative = cytotoxicity": "1.63% [at 35.3 µM] (inactive)"},
      {"smiles": "CCC1C(=O)OCC1Cc1cncn1C", "note": "(stereo not given)", "activity change, negative = cytotoxicity": "1.38% [at 35.3 µM] (inactive)"},
      {"smiles": "CCOC(=O)COC(=O)c1ccccc1C(=O)OCC", "activity change, negative = cytotoxicity": "3.62% (inactive)"},
      {"smiles": "CC(=O)c1ccccc1[N+](=O)[O-]", "activity change, negative = cytotoxicity": "-0.158% (inactive)"},
      {"smiles": "CCOC(=O)C1=NOC(c2ccccc2)(c2ccccc2)C1", "activity change, negative = cytotoxicity": "-1.11% (inactive)"},
      {"smiles": "NC(=O)N[C@@H](CCC(=O)O)C(=O)O", "activity change, negative = cytotoxicity": "0.569% [at 35.3 µM] (inactive)"},
      {"smiles": "Nc1ccn([C@@H]2O[C@H](CO)[C@@H](O)C2(F)F)c(=O)n1", "activity change, negative = cytotoxicity": "-0.132% [at 35.3 µM] (inactive)"},
      {"smiles": "CCN(Cc1ccccc1)c1ccccc1", "activity change, negative = cytotoxicity": "-11.3% (inactive)"},
      {"smiles": "COc1c(N2CCNC(C)C2)c(F)cc2c(=O)c(C(=O)O)cn(C3CC3)c12", "note": "(stereo not given)", "activity change, negative = cytotoxicity": "2.31% [at 35.3 µM] (inactive)"},
      {"smiles": "CCCCCC(=O)OCCc1ccccc1", "activity change, negative = cytotoxicity": "-0.846% (inactive)"},
      {"smiles": "CN(C)CCN(C)CCN(C)C", "activity change, negative = cytotoxicity": "0.98% (inactive)"},
      {"smiles": "CC/C=C\\CCOC(C)OCC", "note": "(stereo not given)", "activity change, negative = cytotoxicity": "1.76% [at 35.3 µM] (inactive)"},
      {"smiles": "CO[C@@]1(NC(=O)C(C(=O)O)c2ccc(O)cc2)C(=O)N2C(C(=O)O)=C(CSc3nnnn3C)CO[C@@H]21", "note": "(stereo not given in full)", "activity change, negative = cytotoxicity": "1.31% [at 35.3 µM] (inactive)"},
      {"smiles": "CNCCO", "activity change, negative = cytotoxicity": "0.43% (inactive)"},
      {"smiles": "Cc1c(N)c(=O)n(-c2ccccc2)n1C", "activity change, negative = cytotoxicity": "-1.81% [at 35.3 µM] (inactive)"},
      {"smiles": "COCCOCC(OC)OC", "activity change, negative = cytotoxicity": "1.78% [at 35.3 µM] (inactive)"},
      {"smiles": "CO/N=C(\\C(=O)N[C@@H]1C(=O)N2C(C(=O)O)=C(CSc3nc(=O)c(O)nn3C)CS[C@H]12)c1csc(N)n1", "activity change, negative = cytotoxicity": "0.954% [at 35.3 µM] (inactive)"},
      {"smiles": "CC(=O)Nc1ccc(OCC(O)CNC(C)C)cc1", "note": "(stereo not given)", "activity change, negative = cytotoxicity": "0.899% [at 35.3 µM] (inactive)"},
      {"smiles": "C[N+]1(CC2COC(c3ccccc3)(c3ccccc3)O2)CCCCC1", "note": "(stereo not given)", "activity change, negative = cytotoxicity": "-0.511% [at 15.8 µM] (inactive)"},
      {"smiles": "Nc1ccncc1N", "activity change, negative = cytotoxicity": "0.673% [at 35.3 µM] (inactive)"}
    ]}
  ]
}
